Activation data for 58 molecules are collected here from PubChem BioAssay AID1508602 (The Scripps Research Institute Molecular Screening Center, 2020).

Where “and” joins values, the source holds several entries; their conditions need not be identical. Equal entries are not always repeated. Out of some 650,000 compounds screened, about 6,800 (1%) were called active. No stated cut-off is given here; in the data, active means activation above about 4.9%; inactive means the rest. The list comes from a sample in which actives are over-represented; it also holds similar structures and randomly drawn compounds. A structure can be active in one record and inactive in another.

In the assay the target is G-protein coupled receptor 151 (Homo sapiens) (UniProt Q8TDV0). Briefly: activates the human receptor GPR151, primary screen, cell-based, PathHunter beta-arrestin, luminescence (AID 1508602).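 Further: 0% = median of compound wells and 100% = cells with positive control.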 As to conditions: PathHunter beta-arrestin GPR151 cells, at 11.2 µM, stronger effect = higher value.
G-protein coupled receptor 151 (Homo sapiens), sequence (Q8TDV0 whole entry, looked up): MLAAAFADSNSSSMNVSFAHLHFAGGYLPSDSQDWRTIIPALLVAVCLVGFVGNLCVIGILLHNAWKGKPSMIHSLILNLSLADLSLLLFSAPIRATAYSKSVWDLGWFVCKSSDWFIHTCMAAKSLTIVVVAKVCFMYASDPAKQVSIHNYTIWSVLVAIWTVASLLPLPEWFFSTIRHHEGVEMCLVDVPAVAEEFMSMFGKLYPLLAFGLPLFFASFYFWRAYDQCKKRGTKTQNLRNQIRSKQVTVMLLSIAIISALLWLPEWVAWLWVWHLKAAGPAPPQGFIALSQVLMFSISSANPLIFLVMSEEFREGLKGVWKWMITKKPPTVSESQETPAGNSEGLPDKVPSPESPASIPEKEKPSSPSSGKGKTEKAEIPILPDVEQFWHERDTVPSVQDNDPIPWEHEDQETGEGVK
In the case of `Cc1ccc2nc3[nH]c4ccccc4c3nc2c1`, the activation was -4.57% (inactive).
In the case of `COc1ccc2nc(/C(C#N)=C\c3cc4c(cc3OC)OCO4)[nH]c2c1` it was 5.68% (active); in that of `COc1ccc(NC(=O)c2ccc(C(=O)Nc3ccc(OC)cc3)cc2)cc1`, -0.694% (inactive).
Then `COc1cccc(NC(=O)CCCOc2ccc(C)cc2)c1`, with 0.676% (inactive); and `CCOC(=O)c1sc2nc(SCc3ccc(Cl)cc3)n(Cc3cccc(Cl)c3)c(=O)c2c1C`, with -0.446% (inactive); and `O=C(Nc1cccc(-c2nnc3n2CCCCC3)c1)c1ccc(=O)n(Cc2ccccc2)n1`, with -1.56% (inactive).
Then `CCCn1c(=N)c(C(=O)NC2CCCCC2)cc2c(=O)n3cccc(C)c3nc21`, with -0.974% (inactive).
In the case of `COc1ccc(/C=C\C(=O)NCCc2cc3ccc(C)c(C)c3[nH]c2=O)cc1OC`, the activation is -0.187% (inactive).
For the molecule `CCCNC(=O)N1CCC2(CC1)OCc1ccccc1O2`, the activation is -0.163% (inactive).
`Cc1nc([N+](=O)[O-])cn1CC(=O)C12CC3CC(CC(C3)C1)C2`: the activation is 0.332% (inactive).
Then `CC12c3ccccc3C(c3ccccc31)C1C(=O)N(c3cccc(C(=O)O)c3)C(=O)C12` (stereo not drawn), with -0.158% (inactive).
Then `C=CCn1c(=O)c2ccc(C(=O)NCc3ccc4c(c3)OCO4)cc2n(CC(N)=O)c1=O`, with 10.5% (active).
`O=C1CC(Cc2ccccc2)C(=O)N1c1ccc(Cl)cc1` (stereo not drawn): the activation is 0.299% (inactive).
In the case of `CC(C)=CCC/C(C)=C/C=N/Nc1ccc(S(N)(=O)=O)cc1[N+](=O)[O-]` it was 1% (inactive); in that of `Cc1cc2c(cc1S(=O)(=O)CCC(=O)Nc1ccccc1Cl)OCC(=O)N2`, 12% (active); in that of `Cc1cccc(C)c1-n1c(N)c(C(=O)NCc2ccccc2)sc1=S`, -0.178% (inactive).
Then `C(=N\c1nnc2nc[nH]n12)/c1ccco1`, with -0.745% (inactive); and `COc1ccc(CC(=O)Nc2ccc(-c3nnc(-c4ccccc4)o3)cc2)cc1`, with 7.27% (active); and `Cc1nc2nc(SCc3c(F)cccc3Cl)nn2c(C)c1Cc1c(F)cccc1Cl`, with 0.427% (inactive).
In the case of `CCc1c(C(=O)N2CCN(c3cccc(Cl)c3)CC2)[nH]c(C)c1C(C)=O` it was 4.26% (inactive); in that of `COc1ccccc1C(=O)N1CCN2C(=O)CN(C)C(=O)[C@H]2C1`, 1.54% (inactive).
Consider `O=C(C1CCN(S(=O)(=O)Cc2ccccc2)CC1)N1CCCc2ccccc21`, for which the activation was 8.15% (active).
Then `CC1=C(C(=O)N2CCOCC2)C(c2ccc(Cl)cc2)C2=C(CC(C)(C)CC2=O)N1` (stereo not drawn), with 0.141% (inactive); and `O=C1Cc2cc(S(=O)(=O)Nc3ccc(C(F)(F)F)cc3)cc3c2N1CCC3`, with -0.781% (inactive).
Regarding `O=C(/C=C/Nc1ccccc1NS(=O)(=O)c1ccc([N+](=O)[O-])cc1)c1ccco1`, the activation was 6.93% (active).
Then `COCCNC(=O)c1cccc(-n2c(=S)[nH]c3cc(Cl)ccc3c2=O)c1`, with 1.05% (inactive).
Take `CC(C)CNC(=O)c1ccc(F)c(S(=O)(=O)N2CCOCC2)c1`: the activation was 1.07% (inactive).
With `Cc1ccccc1-c1cccc(CN2CCC(=O)N(C)CC2)c1`, the activation is 0.112% (inactive).
Then `CC(C)NC(=O)C12CCC(C)(C(=O)O1)C2(C)C` (stereo not drawn), with 0.406% (inactive).
As for `O=C(CCn1nnc2ccccc21)N/N=C/c1ccc2ccccc2c1`, the activation is -0.0304% (inactive).
Then `COc1ccccc1NC(=O)c1sc2ncn(Cc3cccc(Br)c3)c(=O)c2c1C`, with -1.06% (inactive); and `CC(C)n1c(Nc2ccc3ncccc3c2)nc2c(NC3CC3)ncnc21`, with 7.49% (active).
Then `O=C(CSc1nc2ccccc2c(=O)n1CCCN1CCN(c2cccc(Cl)c2)CC1)N1CCCCCC1`, with 0.298% (inactive); and `CCCOC(=O)COc1ccc2c(C)cc(=O)oc2c1`, with -0.0136% (inactive).
With `CC(C)Cn1cnc2c1c(=O)[nH]c(=O)n2CC(C)C`, the activation is -1.78% (inactive).
As for `O=C(Nc1cccc(N2CCC(NCc3ccon3)CC2)c1)c1cccnc1`, the activation is 5.91% (active).
Then `CCOc1ccc(-c2cc(C(=O)NCCCN3CCN(C)CC3)c3ccccc3n2)cc1`, with 2.73% (inactive).
In the case of `CC(C)(C)c1cnnn1-c1ccc(C(=O)/C=C\c2ccco2)cc1` it was 0.0135% (inactive); in that of `CN1NC2(CCCCC2)N(c2ccccc2)C1=S`, 0.403% (inactive).
In the case of `COc1nc(Nc2ccccc2)nc(-c2csc3ccccc23)n1` it was -0.667% (inactive).
In the case of `CCc1ccc2[nH]c3nc(SCC#N)nnc3c2c1`, the activation is -0.711% (inactive).
`CC1CCN(C(=O)C(NS(=O)(=O)c2ccc3c(c2)oc(=O)n3C)C(C)C)CC1` (stereo not drawn): the activation was 7.77% (active).
In the case of `CC1C(=O)NC(=O)N1c1ccc(Cl)cc1` (stereo not drawn) it was 2.6% (inactive).
Regarding `Cc1ccc(S(=O)(=O)Cn2nnnc2CN2CCN(c3cccc(Cl)c3)CC2)cc1`, the activation was -0.91% (inactive).
Then `CC(C)CNc1nc2c(c(=O)[nH]c(=O)n2C)n1CC(C)O` (stereo not drawn), with 5.96% (active); and `CCC(=O)Nc1c(C(=O)Nc2ccccc2)oc2ccccc12`, with -0.454% (inactive); and `COc1ccc(N2C(=O)C3CCCN3C2c2cc(OC)c(OC)cc2OC)cc1` (stereo not drawn), with -1.11% (inactive).
Then `CC(C)(C)C1(O)CCN2C[C@H]3c4ccccc4CCc4cccc(c43)[C@@H]2C1` (stereo partly drawn), with 7.83% (active) and 3.25% (inactive).
In the case of `COCCCNC(=O)c1nnc(-c2ccccc2)o1` it was -0.472% (inactive).
In the case of `Cc1cc(CN(C)Cc2ccc(OCC(O)CN(C)Cc3ccccc3)cc2)n[nH]1` (stereo not drawn), the activation is 5.48% (active).
In the case of `Nc1nc(SCc2cccc3ccccc23)c2[nH]cnc2n1` it was -0.0695% (inactive).
Then `O=C(CCN1CCN(C/C=C/c2ccccc2)CC1)Nc1ccc(Br)cc1`, with 1.05% (inactive); and `Cc1cccc(NC(=O)CCn2c(=O)oc3ccccc32)c1`, with -0.466% (inactive).
In the case of `COc1cc(NC(=O)C2CC(c3ccccc3O)=NO2)c(OC)cc1Cl` (stereo not drawn) it was 5.74% (active); in that of `CC(C)N(CCNC(=O)c1cccc(-c2cccs2)n1)C(C)C`, -1.28% (inactive).
In the case of `O=C1NC2(CCCC2)C(=O)N1Cc1nnc(-c2ccccc2Br)o1`, the activation was 0.439% (inactive).
Then `Cc1[nH]c2ccccc2c1C(=O)CN1CCN(c2ccccc2)CC1`, with -0.808% (inactive).
Then `CCCN1CCC(N2CCN(c3cccc(Cl)c3)CC2)CC1`, with -0.685% (inactive).
